PubChem BioAssay (NCATS)
“And” between values parts separate entries of the source, which are not always exact repeats. Equal entries are not always repeated. Results filed as inconclusive are left out. A call without a number means that no potency is given here. Some structures have more than one record in an assay (separate samples or runs), and their calls can disagree. The source made the active and inactive calls. Unless noted, calls come from the whole dose curve; as a rule, active = well fitted curve in the direction sought with a large enough effect; inconclusive = small, poorly fitted or top-dose-only effect, or another doubt; inactive = no such curve, though single readings can be large; an effect the other way counts as inactive or inconclusive.

How the values were obtained:
[1] = qHTS assay to identify small molecule inhibitors of chordoma cells - UCH-1 (AID 1259355); note: nearly all actives have a fitted effect of over 55% in size; note: potency is the fitted concentration of half-maximal effect; series mostly up to about 46 µM
In short: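 Screening used approved and investigational drugs in 15-point titration against 800 seeded cells per well. A fixed combination of auranofin with camptothecin, doxorubicin, rubitecan and topotecan followed compound addition, and growth was scored by CellTiter-Glo after 48hr.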

[2] = qHTS assay to identify small molecule inhibitors of chordoma cells - UCH-2 (AID 1259356); note: series mostly up to about 46 µM
[3] = P-glycoprotein substrates identified in KB-8-5-11 adenocarcinoma cell line, qHTS therapeutic library screen (AID 1346987); conditions: outcome: dose series up to 44.5 µM unless noted; note: nearly all actives have a fitted effect of over 65% in size; note: potency is the fitted concentration of half-maximal effect
In short: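 In this qHTS, P-gp-rich KB-8-5-11 cells received library compounds across a concentration range. Viability was quantified by luminescence after 72 h at 37 degree C.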

[4] = NS1 protein of Zika virus - qHTS assay to identify small molecule inhibitors in human HEK 293 cells (AID 1347053); note: nearly all actives have a fitted effect of over 55% in size; note: potency is the fitted concentration of half-maximal effect
In short: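 Readout was TR-FRET using paired anti-NS1 antibodies after 24 h infection of HEK 293 cells with ZIKV MR766 (MOI = 0.5). Compound preceded virus by 1 h; reduced signal reflects lower NS1 expression.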

[5] = biological target: T1, Tyrosine-protein phosphatase non-receptor type substrate 1 (Homo sapiens) + Leukocyte surface antigen CD47 (Homo sapiens) (UniProt P78324+Q08722); assay: CD47-SIRPalpha protein protein interaction - LANCE assay qHTS validation (AID 1347057; active = well fitted curve in the direction sought with a large enough effect in the signal ratio, with a control signal flat, not every such curve was filed as active; the % refers to the signal ratio; note: series mostly up to about 38 µM)
In short: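 Inhibition of soluble CD47/SIRPalpha ectodomain association by titrated compounds, measured as 665/615 nm time-resolved FRET ratio after sequential 30 min room-temperature incubations.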

[6] = qHTS Screen of the MIPE 4.0 Collection Against Ewings Sarcoma (EW8) (AID 1259255); note: nearly all actives have a fitted effect of over 35% in size; note: potency is the fitted concentration of half-maximal effect
In short: (§1)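 Viability screen: 48 h incubation at 37C, 95% humidity, 5% CO2 with serially titrated compound, followed by CellTiter-Glo readout.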

[7] = P-glycoprotein substrates identified in KB-3-1 adenocarcinoma cell line, qHTS therapeutic library screen (AID 1346986); conditions: outcome: dose series up to 44.5 µM unless noted; note: nearly all actives have a fitted effect of over 60% in size
In short: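 Viability by CellTiter-Glo after 72 h compound exposure at 37 degree C, 5% CO2. Cytotoxic call: curve class -1.1 to -2.4, maximum response >50%, AC50 < 10 uM, compared across KB-3-1 and P-gp-overexpressing KB-8-5-11.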

[8] = biological target: Atrial natriuretic peptide receptor 1 (Homo sapiens) (UniProt P16066); assay: Natriuretic polypeptide receptor (hNpr1) antagonism - Pilot screen (AID 1347049; calls by dose curve;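 note: agonist-evoked cGMP luminescence read 20 min after hNppA addition; series mostly up to about 58 µM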)
In short: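 cGMP-sensor HEK293/hNpr1 cells, 1500/well, plated overnight at 37C. 2% GloSensor reagent, 2 h RT. Compound (23 nL pin transfer) 30 min RT, baseline luminescence pre-read. 0.1 nM hNppA, 20 min RT, post-read.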

[9] = biological target: Atrial natriuretic peptide receptor 2 (Homo sapiens) (UniProt P20594); assay: Natriuretic polypeptide receptor (hNpr2) antagonism - Pilot subtype selectivity assay (AID 1347050; calls by dose curve)
In short: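 Luminescence from a genetically encoded cGMP luciferase biosensor in hNpr2-expressing HEK293 cells is read before and 20 min after adding 1 nM hNppC. Test compounds, in interplate 1:5 titrations, are added 30-50 min ahead of the agonist.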

[10] = biological target: T1, Tyrosine-protein phosphatase non-receptor type substrate 1 (Homo sapiens) + Leukocyte surface antigen CD47 (Homo sapiens); assay: CD47-SIRPalpha protein protein interaction - HTRF assay qHTS validation (AID 1347058; active = well fitted curve in the direction sought with a large enough effect in the signal ratio, not every such curve was filed as active; the % refers to the signal ratio; note: series mostly up to about 38 µM)
In short: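 Soluble extracellular domains (6His-CD47, Avi-tag-biotinylated SIRPalpha) in PBS pH 7.4 with 0.05% IGEPAL CA-630. Compounds were preincubated 30 min at RT with CD47 and anti-His-Eu, then SIRPalpha and SAV-XL665 were added. TR-FRET 665/615 ratio.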

[11] = qHTS Screen of the MIPE 4.0 Collection Against Ewings Sarcoma (TC32) (AID 1259256); note: potency is the fitted concentration of half-maximal effect; nearly all actives have a fitted effect of over 45% in size
In short: as §1

[12] = qHTS Screen of the MIPE 4.0 Collection Against Ewings Sarcoma (TC71) (AID 1259253); note: nearly all actives have a fitted effect of over 40% in size; note: potency is the fitted concentration of half-maximal effect
In short: as §1

[13] = Natriuretic polypeptide receptor (hNpr1) antagonism - Pilot counterscreen GloSensor control cell line (AID 1347045; calls by dose curve; note: series mostly up to about 38 µM)
In short: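 HEK293 cGMP-sensor cells; 2% GloSensor reagent 2 h RT; LOPAC compounds in 1:5 titrations 30-50 min; 50 uM SNP 20 min; luminescence pre-read and post-read.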

Atrial natriuretic peptide receptor 2 (Homo sapiens), sequence (P20594 whole entry, looked up): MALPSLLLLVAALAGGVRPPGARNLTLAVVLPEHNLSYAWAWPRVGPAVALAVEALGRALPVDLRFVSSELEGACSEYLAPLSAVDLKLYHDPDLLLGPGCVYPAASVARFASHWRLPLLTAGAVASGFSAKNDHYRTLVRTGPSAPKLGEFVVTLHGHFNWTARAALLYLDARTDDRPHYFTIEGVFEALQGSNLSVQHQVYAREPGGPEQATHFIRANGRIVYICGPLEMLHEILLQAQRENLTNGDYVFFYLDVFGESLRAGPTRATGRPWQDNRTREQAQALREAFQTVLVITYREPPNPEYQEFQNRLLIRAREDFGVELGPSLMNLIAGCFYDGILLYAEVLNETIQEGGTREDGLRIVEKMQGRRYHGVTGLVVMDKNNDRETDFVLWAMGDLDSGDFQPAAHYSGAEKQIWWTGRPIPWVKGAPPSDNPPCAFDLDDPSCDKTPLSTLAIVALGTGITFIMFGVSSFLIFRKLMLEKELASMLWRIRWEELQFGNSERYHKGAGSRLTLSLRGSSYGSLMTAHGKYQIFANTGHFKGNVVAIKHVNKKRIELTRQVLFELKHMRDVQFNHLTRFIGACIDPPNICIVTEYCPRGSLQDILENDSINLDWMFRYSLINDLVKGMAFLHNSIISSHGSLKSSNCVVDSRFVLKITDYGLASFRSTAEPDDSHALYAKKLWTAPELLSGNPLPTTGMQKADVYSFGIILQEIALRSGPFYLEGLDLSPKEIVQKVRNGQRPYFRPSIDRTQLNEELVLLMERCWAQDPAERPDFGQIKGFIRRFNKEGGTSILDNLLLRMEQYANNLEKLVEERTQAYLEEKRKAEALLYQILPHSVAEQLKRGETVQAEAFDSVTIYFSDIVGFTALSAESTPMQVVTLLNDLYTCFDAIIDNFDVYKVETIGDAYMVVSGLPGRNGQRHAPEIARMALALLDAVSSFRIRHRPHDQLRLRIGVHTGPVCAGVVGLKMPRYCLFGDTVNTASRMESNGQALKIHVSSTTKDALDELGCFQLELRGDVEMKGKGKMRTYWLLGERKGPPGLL
Atrial natriuretic peptide receptor 1 (Homo sapiens), sequence (P16066 whole entry, looked up): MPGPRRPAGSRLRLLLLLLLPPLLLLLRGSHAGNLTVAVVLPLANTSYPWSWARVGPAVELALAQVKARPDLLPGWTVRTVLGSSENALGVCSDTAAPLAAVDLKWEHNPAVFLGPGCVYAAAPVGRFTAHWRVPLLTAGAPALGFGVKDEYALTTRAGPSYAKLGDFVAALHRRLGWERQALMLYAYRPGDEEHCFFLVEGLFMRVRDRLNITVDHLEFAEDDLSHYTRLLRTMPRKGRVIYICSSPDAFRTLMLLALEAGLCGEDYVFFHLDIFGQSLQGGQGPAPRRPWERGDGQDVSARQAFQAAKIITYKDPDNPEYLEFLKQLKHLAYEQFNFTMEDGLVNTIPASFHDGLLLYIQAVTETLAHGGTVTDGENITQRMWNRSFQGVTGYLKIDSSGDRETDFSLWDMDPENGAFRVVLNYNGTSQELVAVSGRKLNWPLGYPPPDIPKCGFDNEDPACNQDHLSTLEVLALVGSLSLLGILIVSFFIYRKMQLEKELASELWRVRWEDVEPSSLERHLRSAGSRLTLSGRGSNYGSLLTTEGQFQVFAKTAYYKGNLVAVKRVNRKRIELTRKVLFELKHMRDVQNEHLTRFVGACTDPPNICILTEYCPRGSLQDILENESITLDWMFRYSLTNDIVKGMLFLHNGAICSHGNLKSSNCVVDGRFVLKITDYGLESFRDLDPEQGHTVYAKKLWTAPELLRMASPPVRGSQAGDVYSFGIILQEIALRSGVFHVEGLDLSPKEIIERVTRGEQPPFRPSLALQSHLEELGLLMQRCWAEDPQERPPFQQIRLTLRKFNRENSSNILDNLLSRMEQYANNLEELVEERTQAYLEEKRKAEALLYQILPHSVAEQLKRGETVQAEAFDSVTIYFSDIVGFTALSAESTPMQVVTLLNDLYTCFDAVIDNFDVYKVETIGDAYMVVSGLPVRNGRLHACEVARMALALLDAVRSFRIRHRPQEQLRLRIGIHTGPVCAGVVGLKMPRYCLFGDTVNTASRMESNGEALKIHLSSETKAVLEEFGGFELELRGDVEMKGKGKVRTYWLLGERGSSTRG
T1 sequence (P78324 whole entry, looked up, the tested form may be a part): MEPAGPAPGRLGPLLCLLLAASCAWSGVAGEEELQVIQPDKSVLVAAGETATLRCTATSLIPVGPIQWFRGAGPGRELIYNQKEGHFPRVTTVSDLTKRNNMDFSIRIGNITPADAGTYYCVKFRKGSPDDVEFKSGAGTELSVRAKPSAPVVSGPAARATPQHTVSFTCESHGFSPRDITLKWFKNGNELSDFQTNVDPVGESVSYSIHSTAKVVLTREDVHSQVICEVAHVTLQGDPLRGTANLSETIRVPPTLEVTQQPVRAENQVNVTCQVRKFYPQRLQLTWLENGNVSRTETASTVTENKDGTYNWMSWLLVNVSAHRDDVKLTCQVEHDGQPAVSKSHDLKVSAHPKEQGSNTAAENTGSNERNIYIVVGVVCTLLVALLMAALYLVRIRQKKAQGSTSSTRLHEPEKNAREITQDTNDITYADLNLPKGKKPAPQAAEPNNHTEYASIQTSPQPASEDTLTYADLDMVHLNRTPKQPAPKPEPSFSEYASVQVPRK
T1 sequence (Q08722 whole entry, looked up, the tested form may be a part): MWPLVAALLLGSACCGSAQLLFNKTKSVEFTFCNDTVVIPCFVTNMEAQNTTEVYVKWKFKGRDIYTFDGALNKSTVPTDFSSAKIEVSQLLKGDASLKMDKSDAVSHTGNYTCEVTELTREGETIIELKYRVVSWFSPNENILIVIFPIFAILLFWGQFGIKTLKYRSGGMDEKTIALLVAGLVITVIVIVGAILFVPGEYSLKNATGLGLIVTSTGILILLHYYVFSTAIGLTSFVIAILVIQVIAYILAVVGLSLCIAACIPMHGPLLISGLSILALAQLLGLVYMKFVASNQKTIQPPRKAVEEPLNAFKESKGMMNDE

Structure (SMILES)	Potency [1]	outcome [2]	Potency [3]	Potency [4]	outcome [5]	Potency [6]	outcome [7]	Potency [8]	Potency [9]	outcome [10]	Potency [11]	Potency [12]	Potency [13]
CCOC(=O)Nc1ccc(NCc2ccc(F)cc2)nc1N	inactive	inactive	inactive	inactive	inactive								
CN(C)CCOC(c1ccccc1)c1ccccc1		inactive	inactive	inactive	inactive	inactive	inactive	inactive	inactive	inactive			
OCCN1CCN(CCCN2c3ccccc3Sc3ccc(C(F)(F)F)cc32)CC1	31.6 µM (active)		16.6 µM (active) and 18.4 µM (active)	16.6 µM (active) and inactive	inactive			inactive		inactive	23.5 µM (active)		
CS(=O)(=O)Nc1ccc([N+](=O)[O-])cc1Oc1ccccc1	inactive	inactive	inactive	inactive		16.6 µM (active)		inactive	inactive			16.6 µM (active)	
CNCCCC12CCC(c3ccccc31)c1ccccc12	inactive	inactive	20.9 µM (active)	20.9 µM (active)	inactive	18.7 µM (active)		inactive	inactive	inactive	23.5 µM (active)		
CCCNCC(O)COc1ccccc1C(=O)CCc1ccccc1 (stereo unspecified)	inactive	inactive		inactive	inactive	20.9 µM (active)		inactive	inactive	inactive		14.8 µM (active)	
Cc1cnc(C(=O)NCCc2ccc(S(=O)(=O)NC(=O)NC3CCCCC3)cc2)cn1	inactive	inactive	inactive	inactive				inactive					
NC12CC3CC(CC(C3)C1)C2	inactive	inactive	inactive	inactive	inactive			inactive		inactive		26.4 µM (active)	
NC(CO)C(=O)NNCc1ccc(O)c(O)c1O (stereo unspecified)	inactive	inactive	inactive	inactive				inactive	inactive				
C[C@@H]1CC(=O)NN=C1c1ccc(NN=C(C#N)C#N)cc1	inactive	inactive	inactive	inactive and 14.8 µM (active)		20.9 µM (active)					20.9 µM (active)	29.6 µM (active)	
Cc1ccc(C(=O)Nc2ccc(S(=O)(=O)O)c3cc(S(=O)(=O)O)cc(S(=O)(=O)O)c23)cc1NC(=O)c1cccc(NC(=O)Nc2cccc(C(=O)Nc3cc(C(=O)Nc4ccc(S(=O)(=O)O)c5cc(S(=O)(=O)O)cc(S(=O)(=O)O)c45)ccc3C)c2)c1	inactive	inactive	inactive	inactive	inactive	inactive		inactive				inactive	
NCCCCCC(=O)O	inactive	inactive	inactive	inactive	inactive	inactive		inactive	inactive	inactive			inactive
OCCN(CCO)c1nc(N2CCCCC2)c2nc(N(CCO)CCO)nc(N3CCCCC3)c2n1		inactive		inactive				inactive	inactive			20.9 µM (active)	inactive
O=C(CCCN1CCC(O)(c2ccc(Cl)cc2)CC1)c1ccc(F)cc1	inactive	inactive	18.4 µM (active)	inactive	inactive			inactive		inactive	20.9 µM (active)	18.7 µM (active)	
Clc1ccccc1C(c1ccccc1)(c1ccccc1)n1ccnc1	inactive	inactive	9.88 µM (active)	inactive	inactive			inactive	inactive	inactive		20.9 µM (active)	
CN(CCOc1ccc(NS(C)(=O)=O)cc1)CCc1ccc(NS(C)(=O)=O)cc1	inactive	inactive	inactive	inactive	inactive					inactive		16.6 µM (active)	
CN1C2CCC1CC(OC(=O)C(CO)c1ccccc1)C2 (stereo unspecified)			inactive	inactive	inactive			inactive		inactive			
CC1COc2c(N3CCN(C)CC3)c(F)cc3c(=O)c(C(=O)O)cn1c23 (stereo unspecified)	inactive	inactive	inactive	inactive		inactive	inactive	inactive	inactive				
CN(C)C(=O)C(CCN1CCC(O)(c2ccc(Cl)cc2)CC1)(c1ccccc1)c1ccccc1		inactive	18.7 µM (active)	inactive	inactive	16.6 µM (active)		inactive		inactive	18.7 µM (active)	20.9 µM (active)	
Nc1nnc(-c2cccc(Cl)c2Cl)c(N)n1	inactive	inactive	inactive	inactive	inactive					inactive			
CN1CCN(CCCN2c3ccccc3Sc3ccc(Cl)cc32)CC1			23.5 µM (active)	23.5 µM (active) and inactive	inactive			inactive		inactive			
